{"source": "PubChem BioAssay AID463173", "about": "(ICCB-Longwood Screening Facility, Harvard Medical School, 2010)", "note": "Among all 52,000 compounds or so, about 4,300 (8.3%) were called active. The list comes from a sample in which actives are over-represented; it also holds similar structures and randomly drawn compounds. Values without a mark were called inactive. Cut-off read from the data, not from the text of the source: active = survival mostly below about 52% (no sharp cut-off); inactive = mostly above about 56%."}
{"tested_on": "DeltatarO mutant", "test": "S. aureus survival, RN4220 and DeltatarO strains – OD600, teichoic acid synthesis inhibitors, primary screen (AID 463173)", "details": "S. aureus RN4220 wild type/DeltatarO growth, OD600, 18 h, stronger effect = lower value, screened at 18.75 µg/mL (by protocol)"}
{"compound": "CN(C)c1ccc(C(CNC(=O)c2ccccc2F)N2CCc3ccccc32)cc1", "note": "(stereo not drawn)", "survival": "105%"}
{"compound": "CCCc1cc(=O)oc2c(C)c3c(cc12)CN(CCc1ccc(Cl)cc1)CO3", "survival": "39% (active)"}
{"compound": "Cc1ccc(NC(=O)c2ccc3nc(Cc4ccccc4)oc3c2)cc1F", "survival": "25% (active)"}
{"compound": "COC(=O)c1scc(-c2ccc(C)cc2)c1S(=O)(=O)N1CCN(c2ccc(OC)cc2)CC1", "survival": "60%"}
{"compound": "CCOC(=O)Cc1ccc(NC(=O)N2CCC(CN3CCC(C)CC3)CC2)cc1", "survival": "81%"}
{"compound": "O=C(NCCc1ccc(Cl)cc1)C1COc2ccccc2C1", "note": "(stereo not drawn)", "survival": "69%"}
{"compound": "Cc1ccc2nc(-c3cccc(NC(=O)c4cccc5ccccc45)c3)oc2c1", "survival": "50%"}
{"compound": "COc1ccc(Cn2c(C(=O)O)c(CNCCc3cc(OC)ccc3OC)c3ccc(C)cc32)cc1", "survival": "85%"}
{"compound": "COc1ccc(-c2nc3sc(CCNC(=O)c4cc(Cl)ccc4OC)c(C)n3n2)cc1", "survival": "73%"}
{"compound": "CCc1ccccc1N1C(=O)N(Cc2ccc(C#N)cc2)c2ccccc2S1(=O)=O", "survival": "120%"}
{"compound": "COc1ccc(NC(=O)CCn2c(=O)c3cccn3c3cccnc32)cc1Cl", "survival": "85%"}
{"compound": "Cc1ccc(CNC(=O)c2nc(SCc3ccc(C)cc3)ncc2Cl)cc1", "survival": "99%"}
{"compound": "O=C(CN1CCN(C2CCCCC2)C(=O)C1=O)Nc1ccc(Cl)cc1", "survival": "86%"}
{"compound": "COc1ccc(-c2nc3ccccc3o2)cc1NC(=O)c1ccc(-c2cccc(Cl)c2C)o1", "survival": "58%"}
{"compound": "COCCNC(=O)CCC(=O)N1Cc2cccc(OC)c2Oc2ncccc21", "survival": "89%"}
{"compound": "Cc1ccc(NC(=O)COCc2cc(-c3cccs3)on2)cc1Cl", "survival": "57%"}
{"compound": "CCOc1ccc(CN(C(=O)c2cc(=O)c3cc(Cl)ccc3o2)C2CCS(=O)(=O)C2)cc1", "note": "(stereo not drawn)", "survival": "104%"}
{"compound": "CCc1ccc(NC(=O)c2oc3c(c2C)-c2[nH]ncc2CC3)cc1", "survival": "48%"}
{"compound": "O=C(Nc1cc2c(cc1C(=O)c1ccccc1Cl)OCCO2)c1ccccc1", "survival": "113%"}
{"compound": "CC1=C(C(=O)N(C)C)C(c2ccccc2Cl)NC(=O)N1", "note": "(stereo not drawn)", "survival": "76%"}
{"compound": "O=C1C=CC(=O)C(c2ccc(Cl)cc2)=C1", "survival": "66%"}
{"compound": "CCOC(=O)Cn1c2[n+](c3ccccc31)CC(O)CS2", "note": "(stereo not drawn)", "survival": "72%"}
{"compound": "COc1ccc(CNC(=O)CSc2n[nH]c(-c3ccc(OC)cc3)n2)cc1", "survival": "-5% (active)"}
{"compound": "CCN1CCN(C(=O)Cn2ncc3c4ccccc4n(Cc4c(C)cc(C)cc4C)c3c2=O)CC1", "survival": "124%"}
{"compound": "Cc1cccc(-c2noc(-c3cccnc3NCc3ccc(Cl)cc3)n2)c1", "survival": "73%"}
{"compound": "O=C(Cn1ccc2cc(S(=O)(=O)N3CCCC3)ccc21)NCc1ccc(Cl)cc1", "survival": "84%"}
{"compound": "CNc1nc(OCC#N)nc(N2CCCCC2)n1", "survival": "110%"}
{"compound": "COc1ccc(NC(=O)CCNS(=O)(=O)c2ccc3c(c2)CCCC(=O)N3)cc1", "survival": "101%"}
{"compound": "CC(C)(C)c1ccc(C(=O)N2CCC(c3nc4ccccc4o3)CC2)cc1", "survival": "86%"}
{"compound": "CCOC(=O)c1ccc(NC(=O)c2nsc3ccccc23)cc1", "survival": "60%"}
{"compound": "CCC(CC)C(=O)OCc1cc(=O)n2nc(C3CC3)sc2n1", "survival": "62%"}
{"compound": "CC1=C(C(=O)Nc2ccccc2C)C(c2ccccn2)n2ncnc2N1", "note": "(stereo not drawn)", "survival": "94%"}
{"compound": "Cc1ccc(-n2c(=O)c3c(c4cc(C)ccc4n3C)n(CC(=O)Nc3cc(C)cc(C)c3)c2=O)cc1", "survival": "105%"}
{"compound": "Cn1c(SCC(N)=O)nnc1-c1ccc(S(=O)(=O)N2CCCC2)cc1", "survival": "79%"}
{"compound": "O=C(CSc1ccc(-c2ccccn2)nn1)Nc1ccc(F)c(F)c1", "survival": "27% (active)"}
{"compound": "COc1ccc(-n2c(-c3ccc(Cl)cc3)cc3c2CC(C)(C)CC3=O)c(OC)c1", "survival": "4% (active)"}
{"compound": "CCCCC1CCC(C(=O)N2CC(=O)Nc3ccc(F)cc3C2c2ccc(F)cc2)CC1", "note": "(stereo not drawn)", "survival": "38% (active)"}
{"compound": "Cc1cccc(C(=O)NCc2nnc(SCC(=O)Nc3ccccc3F)n2-c2ccccc2)c1", "survival": "72%"}
{"compound": "N#Cc1nc(-c2ccc(COc3ccc(Cl)cc3)o2)oc1N1CCCCC1", "survival": "49%"}
{"compound": "Cc1ccc(C)c(NS(=O)(=O)c2cc3c(cc2Cl)NC(=O)CO3)c1", "survival": "85%"}
{"compound": "Cc1sc2nc(CN(C(=O)c3cccs3)C3CCCC3)[nH]c(=O)c2c1C", "survival": "80%"}
{"compound": "CC1CCN(C(=O)c2ccc3nc(N4C(=O)CCC4=O)sc3c2)CC1", "survival": "95%"}
{"compound": "CCOC(=O)c1c(C)oc2nc(C)nc(NCCc3ccc(OC)c(OC)c3)c12", "survival": "94%"}
{"compound": "O=C(CNC(=O)c1ccccc1)OCc1cc(=O)n2nc(C3CCCCC3)sc2n1", "survival": "90%"}
{"compound": "COc1ccc(CCNC(=O)c2ccc3c(c2)CCN3S(=O)(=O)c2ccc(C)cc2)cc1", "survival": "43% (active)"}
{"compound": "Cc1ccc2nc(NCc3ccccc3Cl)c3nnnn3c2c1", "survival": "91%"}
{"compound": "Cn1c(C(=O)NCc2ccccc2Cl)cc2sc(Cl)cc21", "survival": "64%"}
{"compound": "COc1ccc(NC(=O)Cn2c(=O)n(Cc3ccco3)c(=O)c3oc4ccccc4c32)cc1Cl", "survival": "53%"}
